Screening data as filed in PubChem BioAssay.
Shown are actives, neighbours in structure and some others; about 2.2% of the full set was active somewhere.
PvdQ inh – blocks Pseudomonas aeruginosa PvdQ acylase activity. purified PvdQ acylase, fluorescence plate reader. inhibition, % at 10 µM. hit rate 0.063% among 340,000; in the data active = inhibition above about 30%, passing the limit was not always enough;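 also: 0% = vehicle neutral wells and 100% = reference inhibitor wells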
Mot1-301 SUMO – blocks SUMOylation pathway, rescuing yeast Mot1-301 growth; S. cerevisiae Mot1-301 growth rescue, ATP luminescence, 38.5C; percent above DMSO median, 100 means doubled; growth rescue, % at 18.8 µM; hit rate 1% among 320,000; AID 2716;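 active = every valid replicate shows activation above 250% relative to neutral control wells; inactive = the rest, any valid replicate at or below 250%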;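 also: OY570 slx delta 5 strain wells were the positive control but not used for scaling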
PHOSPHO1 block – inhibitors of human PHOSPHO1 phosphatase | Q8TCT1 | recombinant PHOSPHO1, absorbance phosphatase assay | inhibition, % at 13.3 µM | hit rate 1.1% among 290,000; in the data active = inhibition above about 60%
JMJD2C inh – inhibitors of human GASC-1 (JMJD2C) demethylase; GST-JMJD2C(1-420) H3K9me3 demethylation, DELFIA europium; inhibition, % at 2.35 µM; hit rate 0.069% among 330,000; Q9H3R0;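 active = more than half of a compound's replicate wells show inhibition beyond 50%, single wells judged on their own value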;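 also: signal counts dimethyl H3K9 product captured on neutravidin plate; 0% = median of DMSO wells and 100% = 0.3 times that DMSO median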
pCIP destab – p/CIP protein destabilization; Q05BA5; F442A p/CIP-EGFP cells, EGFP fluorescence, 16 h; decrease of EGFP signal, % at 10 µM; hit rate 0.01% among 290,000;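 active = EGFP signal decrease of at least 30% at 10 µM or well 3 SD below plate mean, unless failing retest; inactive = the rest, including hits failing retest or dose response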
HDAC3 inh – blocks human histone deacetylase 3; recombinant HDAC3, fluorogenic peptide/trypsin coupled, fluorescence; O15379; hit rate 0.15% among 320,000; inhibition, % at 8.3 µM; in the data active = inhibition above about 26%, passing the limit was not always enough
Target sequence (O15379 whole entry, looked up): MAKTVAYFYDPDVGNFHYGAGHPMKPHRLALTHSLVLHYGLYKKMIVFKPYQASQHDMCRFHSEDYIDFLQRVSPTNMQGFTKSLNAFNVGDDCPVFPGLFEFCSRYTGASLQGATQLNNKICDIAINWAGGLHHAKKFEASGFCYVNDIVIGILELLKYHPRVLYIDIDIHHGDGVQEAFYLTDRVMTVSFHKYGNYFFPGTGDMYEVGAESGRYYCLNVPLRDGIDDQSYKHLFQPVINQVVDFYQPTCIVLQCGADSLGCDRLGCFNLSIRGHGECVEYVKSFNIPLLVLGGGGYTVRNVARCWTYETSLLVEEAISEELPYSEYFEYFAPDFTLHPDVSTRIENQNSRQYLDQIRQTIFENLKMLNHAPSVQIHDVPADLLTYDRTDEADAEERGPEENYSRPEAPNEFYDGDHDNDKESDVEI
Mot1 SUMO dose – inhibits SUMO pathway, affecting Mot1-301 yeast growth; shares compounds with Mot1-301 SUMO; S. cerevisiae Mot1-301 galactose growth, ATP luminescence, 24 h; -100 = growth of slx-deleted rescue strain; growth activity, percent, % at 42 µM; 2,300 tested, under 10 active; AID 493004;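 active = Signal drops as the depositor expects, and the fitted half-maximal dose is no more than ten times the top valid tested dose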;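 also: more negative values mean stronger growth rescue toward the control strain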
* = called active by the depositor; [ ] = remark or other dose.

CCc1ccc(NC(=O)N2CCC(c3ccccc3)C2)cc1 (stereo not drawn) was read as PvdQ inh 0, Mot1-301 SUMO 929*, PHOSPHO1 block 5, JMJD2C inh 5, pCIP destab 13 and Mot1 SUMO dose 0.
Cc1cc([N+](=O)[O-])ccc1NC(=O)CSc1nccc(=O)[nH]1 was read as PvdQ inh -9, Mot1-301 SUMO 378*, PHOSPHO1 block 42, JMJD2C inh 41, pCIP destab -11, HDAC3 inh 4 and Mot1 SUMO dose 0.
CCCN(C(=O)CSc1n[nH]c(-c2ccc(OC)cc2)n1)c1c(N)n(Cc2ccccc2)c(=O)[nH]c1=O was read as PvdQ inh 10, Mot1-301 SUMO 1, JMJD2C inh 0 and HDAC3 inh 5.
`CCOC(=O)c1sc(NC(=O)C(CC)OC(=O)c2ccco2)nc1C` (stereo not drawn) gave PvdQ inh -10, Mot1-301 SUMO 889*, PHOSPHO1 block 24, JMJD2C inh 10, pCIP destab -20, HDAC3 inh 3 and Mot1 SUMO dose 0.
`N#CC(c1ccc(Cl)cc1)c1ccc2c(C(F)(F)F)cc(C(F)(F)F)nc2n1` (stereo not drawn) gave PvdQ inh -15, Mot1-301 SUMO -37, PHOSPHO1 block 4, JMJD2C inh -3, pCIP destab -6 and HDAC3 inh -23.
For CCOC(=O)c1cnc2oc3ccccc3n2c1=O the results were PvdQ inh -7, Mot1-301 SUMO active, PHOSPHO1 block 8, JMJD2C inh 38, pCIP destab 0, HDAC3 inh -11 and Mot1 SUMO dose 1.
`COC(=O)c1ccncc1C(=O)Nc1ccc(OC)cc1` gave PvdQ inh 12, Mot1-301 SUMO -4, PHOSPHO1 block 8, JMJD2C inh inactive, pCIP destab -8 and HDAC3 inh 4.
Screening COc1cc(CNCCN2CCOCC2)ccc1OCc1ccccc1Cl returned PvdQ inh -13, Mot1-301 SUMO 453*, PHOSPHO1 block -10, JMJD2C inh 7, pCIP destab 1, HDAC3 inh 1 and Mot1 SUMO dose 0.
`CC(CN1CCCCCC1)C(=O)NN` (stereo not drawn) gave PvdQ inh 1, Mot1-301 SUMO 674*, PHOSPHO1 block 2, JMJD2C inh -7, pCIP destab -11 and Mot1 SUMO dose 1.
For COC(=O)CCC(=O)OC1(C)C(=O)C2=CN(Cc3ccccc3)C(c3ccc(OC)cc3)=CC2=C(Br)C1=O (stereo not drawn) the results were PvdQ inh -20, Mot1-301 SUMO 16, JMJD2C inh -1 and HDAC3 inh -3.
For CCOc1cccc(CN(C)CC2CCCN(CCc3ccc(Cl)cc3)C2)c1O (stereo not drawn) the results were PvdQ inh 3, Mot1-301 SUMO 12, PHOSPHO1 block 26, JMJD2C inh 7, pCIP destab -6 and HDAC3 inh -5.
`CC1CCCN(C(=O)CSc2nnc(-c3ccco3)n2C)C1` (stereo not drawn) gave PvdQ inh 4, Mot1-301 SUMO -26, PHOSPHO1 block -13, JMJD2C inh -4, pCIP destab 0 and HDAC3 inh 1.
`CCOc1ccc(N(C(C)C(=O)NC(C)CC)S(C)(=O)=O)cc1` (stereo not drawn) gave PvdQ inh -9, Mot1-301 SUMO 397*, PHOSPHO1 block 17, JMJD2C inh -3, pCIP destab -14, HDAC3 inh 3 and Mot1 SUMO dose 0.
Screening CCC(C)n1ncn(-c2ccc(N3CCN(c4ccc(OCC5COC(Cn6cncn6)(c6ccc(Cl)cc6Cl)O5)cc4)CC3)cc2)c1=O (stereo not drawn) returned PvdQ inh -18, Mot1-301 SUMO 271, PHOSPHO1 block 32, JMJD2C inh -25, pCIP destab -1 and HDAC3 inh 0.
COc1cc2c(cc1OC)C(=O)N1[C@H]3c4ccccc4OC[C@@H]3[C@H](c3ccccc3)[C@]1(C)C(=O)N2 was read as PvdQ inh -14, Mot1-301 SUMO 183, JMJD2C inh -1 and HDAC3 inh 6.
COc1ccc2c(c1)[C@H]1[C@H](CO2)[C@H](c2ccccc2)[C@]2(C)C(=O)Nc3cc(F)ccc3C(=O)N12 was read as PvdQ inh -14, Mot1-301 SUMO 376*, HDAC3 inh 6 and Mot1 SUMO dose -1.
Screening CO/N=C/c1ccc(Oc2ccc(C)cc2)nc1 returned PvdQ inh 8, Mot1-301 SUMO 495*, PHOSPHO1 block 24, JMJD2C inh -5, pCIP destab -8, HDAC3 inh 9 and Mot1 SUMO dose 0.
`CCOC(=O)N1CCN(S(=O)(=O)c2ccc(C)c(C)c2)CC1` gave PvdQ inh -8, Mot1-301 SUMO 388*, PHOSPHO1 block 4, JMJD2C inh 0, pCIP destab 3, HDAC3 inh 4 and Mot1 SUMO dose 0.
Screening COc1ccc(-c2cnc3c(-c4ccc(F)cc4)cnn3c2N)cc1 returned PvdQ inh -14, Mot1-301 SUMO -20, PHOSPHO1 block 33, JMJD2C inh -25, pCIP destab 3 and HDAC3 inh -36.
Screening C[C@H](CO)N1C[C@H](C)[C@@H](CN(C)C(=O)Nc2ccc(C(F)(F)F)cc2)Oc2ccc(NS(=O)(=O)c3cccs3)cc2C1=O returned PvdQ inh 1, Mot1-301 SUMO -24 and HDAC3 inh 6.
CCn1c(SCc2nc3ccccc3s2)nnc1-c1ccccc1 was read as PvdQ inh -1, Mot1-301 SUMO 371*, PHOSPHO1 block 38, JMJD2C inh 23, pCIP destab 2, HDAC3 inh 7 and Mot1 SUMO dose -1.
`Cn1c(SCC(=O)NCc2ccco2)nnc1C1CCCC1` gave PvdQ inh 3, Mot1-301 SUMO -10, PHOSPHO1 block 33, JMJD2C inh -1, pCIP destab -1 and HDAC3 inh 8.
COc1cc(CNCCN2CCOCC2)ccc1OCc1ccc(Cl)cc1 was read as PvdQ inh -11, Mot1-301 SUMO 38, PHOSPHO1 block -5, JMJD2C inh -5, pCIP destab -4 and HDAC3 inh 7.
Screening Fc1cccc(F)c1-c1nc(-c2ccncc2)no1 returned PvdQ inh -11, Mot1-301 SUMO 952*, PHOSPHO1 block 28, JMJD2C inh -1, pCIP destab 2, HDAC3 inh 3 and Mot1 SUMO dose 0.
O=C(Oc1ccc(-c2ccccc2)cc1)c1ccco1 was read as PvdQ inh -9.
`COc1ccc2c(c1)[C@H]1[C@H](CO2)[C@H](c2ccccc2)[C@]2(C)C(=O)Nc3ccc(Br)cc3C(=O)N12` gave PvdQ inh 13, Mot1-301 SUMO 548*, JMJD2C inh 9, HDAC3 inh -3 and Mot1 SUMO dose -1.
